Source: PubChem BioAssay (National Center for Advancing Translational Sciences (NCATS))
D1 antag: antagonists of human D1 dopamine receptor; activity change, negative = inhibition, % at 10 µM; HEK293 TREx D1 cells, calcium flux, dopamine EC80; stronger effect = lower value; P21728; 360,000 tested, 3.2% active; in the data active means activity change below about -30%; further: on the % scale 0 is the no-effect control and ±100 the full control effect
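Using tetracycline-induced force-coupled D1 Hek293 cells and a calcium dye, signals were followed for 180 s after compound, then for 180 s after EC80 dopamine, to detect inhibitors.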
D1 potentiator: potentiators of human D1 dopamine receptor | P21728 | HEK293 TREx D1 cells, calcium flux, dopamine EC20 potentiation | potentiation, % at 10 µM | 360,000 tested, 0.036% active | AID 504651; in the data active means potentiation above about 30%; further: 0% is about no effect
TRHR PAM: TRH receptor (human) allosteric enhancement; P34981; TRHR cells, fluo-8 calcium fluorescence, EC20 TRH enhancement; enhancement, % at 2 µM; 360,000 tested, 0.66% active; AID 493056; in the data active means enhancement above about 30%; further: 0% is about no effect
Target sequence (P34981 whole entry, looked up): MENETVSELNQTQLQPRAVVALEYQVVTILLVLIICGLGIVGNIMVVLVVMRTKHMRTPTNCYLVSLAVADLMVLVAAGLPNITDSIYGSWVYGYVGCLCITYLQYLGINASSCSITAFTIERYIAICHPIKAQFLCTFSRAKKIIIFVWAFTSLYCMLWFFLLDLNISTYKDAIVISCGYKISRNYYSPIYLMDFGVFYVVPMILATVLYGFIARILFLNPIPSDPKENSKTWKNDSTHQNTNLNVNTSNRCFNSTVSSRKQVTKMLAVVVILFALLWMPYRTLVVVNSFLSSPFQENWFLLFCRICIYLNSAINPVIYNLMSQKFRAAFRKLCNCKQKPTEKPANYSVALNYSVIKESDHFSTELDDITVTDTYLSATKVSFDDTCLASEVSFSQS
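Enhancer read-out: after compound pinning and an initial kinetic agonist-mode read, an EC20 of TRH (10 nM final) was injected and fluo-8 calcium signal (Ex 480/Em 530) followed at 1 s/cycle for 100 cycles in TRHR-expressing cells.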
D1 agonist: agonists of human D1 dopamine receptor; P21728; HEK293 T-REx D1 cells, calcium flux, agonist mode; activation, % at 2 µM; 360,000 tested, 1% active; AID 504660; further: 0% is about no effect
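Inducible HEK293 T-REx D1 cells, force-coupled to calcium signalling, were plated at 4000 cells/well with tetracycline and held overnight at 30 C. After no-wash calcium dye loading, compound-evoked calcium rise over 180 s flagged agonists.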
TRHR agonist: activates the human TRH receptor; TRHR cells, calcium flux fluo-8, FDSS agonist mode; activation, % at 2 µM; 360,000 tested, 0.18% active; AID 493084; further: 0% is about no effect
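Read-out: compound-evoked intracellular calcium rise in TRHR cells, fluo-8 dye, kinetic FDSS fluorescence at 1 s/cycle following a 10-cycle baseline. Cells cultured overnight before dye loading (30 min–1.5 h, RT).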
Active calls of the source: *; · = not tested or not shown; ! = repeats disagree. In the library only some 4.7% were active in any assay of this set; here they are far more common. Unless noted, no stated cut-off is given here; in the data, active means activation above about 30%; inactive means the rest.

SMILES	D1 antag	D1 potentiator	TRHR PAM	D1 agonist	TRHR agonist
CCCOc1ccc(C(=O)NNC(=S)NC(=O)c2cccs2)cc1	-26	11	-2	104*	13
COc1ccc(CCn2c(=N)c(C(=O)NC3CCCC3)cc3c(=O)n4ccccc4nc32)cc1	-32*	-3	5	0	-1
CCOc1ccc2c(c1)ncn2Cc1ccccc1	-12	-3	-13	3	-1
COc1ccc(Cl)cc1NC(=O)CN1CCCCCC1	8	4	-10	2	2
CC(C)c1ccc(CNC(=O)CCc2ccccc2)cc1	-7	4	8	2	0
COc1ccc(NC(=O)c2noc3c2CCCC3)cc1Cl	-7	-2	-4	3	2
COc1ccc(C(=O)N2CCN(c3ccccn3)CC2)cc1	3	-3	-7	1	1
N#C/C(=N\Nc1ccc(Cl)cc1)C(N)=S	-15	-3	-5	30*	3
COc1cc2c3nnc(-c4ccc(F)cc4)c-3cn(Cc3ccccc3F)c2cc1OC	-53*	-4	7	4	0
CCOC(=O)N1CCC(NC(=O)c2ccc3c(c2)N(Cc2ccc(F)cc2)C(=O)c2ccccc2S3=O)CC1 (stereo not given)	2	-2	37*	2	1
CCN(CC)CCNC(=O)/C(=N\O)c1ccccn1	3	-1	2	1	0
CCOc1ccccc1CNC(=O)Cn1nc(C)c2nn(-c3ccc(Cl)cc3)c(C)c2c1=O	4	-1	20	1	-1
COc1ccc(NC(=O)c2sc3nc(-c4ccc(OC)cc4)cc(C(F)(F)F)c3c2N)cc1	-9	-1	9	11	4
CN(C1CCCCC1)S(=O)(=O)CCNC(=O)c1ccccc1	-67*	1	0	0	0
Cc1ccn2c(Nc3c(C)cccc3C)c(-c3ccsc3)nc2c1	5	3	-6	0	0
Cc1c(C(=O)N2CCOCC2)sc2ncn(CC(=O)N3CCC(C)CC3)c(=O)c12	1	1	-2	2	1
O=C(NCc1nc(-c2ccccc2)no1)Nc1ccc(F)cc1	-2	-1	40*	7	0
COc1ccc(C(=O)NCc2ccncc2)cc1S(=O)(=O)N1CCOCC1	-48*	·	-5	4	0
Cc1cccc(/N=C/c2c(O)[nH]c3ccccc23)n1	-14	-8	-6	33*	0
Cc1cccc(OCCNc2ccc(C(F)(F)F)cc2[N+](=O)[O-])c1	6	-5	-2	9	1
COc1ccccc1CNC(=O)c1ccc(N2Cc3cccc(OC)c3Oc3ncccc32)s1	-9	-6	2	2	0
COc1cccc(NC(=S)N2CCC(Cc3ccccc3)CC2)c1	-37*	-3	0	1	0
COc1ccc(OCc2cc(C(=O)NC(C)c3csc(C)n3)no2)c(Cl)c1 (stereo not given)	1	-7	-2	11	-1
O=C(Nc1ccc(F)cc1)C1CCN(S(=O)(=O)c2ccc3c(c2)CCCN3C(=O)C2CCC2)CC1	-22	-6	-2	0	0
CN(C)CC/C=C1/c2ccccc2Sc2c(O)cc(Cl)cc21	-94*	-4	6	44*	0
SMILES	D1 antag	D1 potentiator	TRHR PAM	D1 agonist	TRHR agonist
COc1ccc2c(C(F)(F)F)cc(=O)oc2c1C	5	15	4	2	0
CCSc1nnc2n(N)c(=O)c3ccccc3n12	-85*	-9	-5	2	0
Cc1ccc(N/C(N)=N/c2nc(C)cc(C)n2)cc1	-74*	-20	-16	16	22
O=C(NC1CC2CCC(C1)N2Cc1ccccc1)c1ccccc1Br (stereo not given)	25	-10	6	2	1
CCOc1cc(-c2nc(-c3ccc(-c4ccc(C)cc4)nc3OC)no2)cc(OCC)c1OCC	15	-3	1	0	0
Cn1cccc1/C=C1/SC(=S)N(CC(=O)O)C1=O	-15	-4	15	12	2
Cc1onc(-c2ccccc2)c1C(=O)Nc1ncc([N+](=O)[O-])s1	-32*	-8	-4	43*	1
Cc1ccc(OCc2cc(C(=O)NC(C)Cc3cnccn3)no2)cc1C (stereo not given)	-40*	5	0	3	0
COc1cc(CNCc2ccncc2)cc(Br)c1OCc1ccccc1F	-31*	-5	4	10	-1
COc1ccccc1NC(=O)c1ccc(S(=O)(=O)N2CCC(C)CC2)cc1	-32*	-4	-11	2	-1
Cc1ccc(-c2cc(-c3ccc(F)cc3)nc(N)c2C#N)o1	-59*	-8	1	2	1
Cc1ccc(NC(=S)N2CCC(N(C)CC3CCCO3)CC2)cc1 (stereo not given)	-40*	-4	-3	-1	-1
COc1cc(NC(=O)COc2ccc(Cl)cc2)ccc1NC(=O)C(C)C	0	-5	0	5	-1
CC(=O)c1cccc(NC(=O)N2CCN(S(C)(=O)=O)CC2)c1	-5	-5	34*	2	0
CCCCOc1ccc(-c2cc(C(F)(F)F)c(C#N)c(SCC(=O)O)n2)cc1	-3	-6	8	68*	0
CCCCn1c(N)c(N(CC(C)C)C(=O)c2cc(S(=O)(=O)N3CCCCC3)ccc2C)c(=O)[nH]c1=O	1	3	-6	2	0
COC(=O)c1ccc(NC(=O)Nc2ccc(F)cc2)cc1	-36*	-10	19	24	2
COc1ccc(N2CCN(CC(=O)Nc3nc(C)cs3)CC2)cc1	-41*	-1	6	2	2
CCOC(=O)C1CCN(c2c(N3CCCC(C(=O)OCC)C3)c(=O)c2=O)CC1 (stereo not given)	-14	0	0	1	0
Cc1ccc(S(=O)(=O)N/N=C/c2ccc(C(=O)O)cc2)cc1	-4	2	0	1	1
CC1CN(C)C(C)C/C1=N\Oc1ccc([N+](=O)[O-])cc1 (stereo not given)	-31*	-7	-9	4	3
CCOC(=O)c1cnn(-c2ccc(C(=O)Nc3ccc(OC(F)(F)F)cc3)cc2)c1N	11	-5	1	0	0
CCn1ccnc1CN1CCN(CC=C(C)C)C(CCO)C1 (stereo not given)	-10	-4	31*	0	0
O=C(Nc1cccnc1)c1ccccc1Oc1ccccc1	-22	-3	-3	0	0
